This passage reports Potency, Z-AUC and z-score results from PubChem BioAssay (NCATS).

Values joined by “and” are separate entries in the source; they are usually repeats but may differ in a detail not shown here. Identical values can stand only once. Inconclusive results are not listed. Where a structure was tested more than once in an assay, its records may differ in their call. Active and inactive are the calls of the source. Unless noted, the call rests on the fitted dose curve; in most records, active means well fitted inhibition curve with a large enough effect; inconclusive means small, poorly fitted or top-dose-only effect; inactive means flat fitted curve, though single readings scatter.

Test [1] in a line: qHTS drug screen for cell cycle checkpoint inhibitors in PARPi-resistant BRCA-mutant ovarian cancer cell lines. (AID 1963452; calls by dose curve; further: potency means the concentration at half of the fitted maximal effect). The conditions noted are these: PEO1/OlaR viability, CellTiter-Glo luminescence, 96 h; for Z-AUC: stronger effect = lower value. A digest of the protocol:
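PEO1, PEO4 and PEO1/OlaR ovarian cancer cells, 600 per well, exposed 96 h at 37C to a dilution series. Viability read by CellTiter-Glo luminescence, normalized to DMSO and empty wells; activity summarized as Z-AUC.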
For orientation: Quantitative high-throughput screening tests each substance at several concentrations.

A short description of test [2]: qHTS for identification of novel therapeutic agents for treatment of microphthalmiaassociated transcription factor (MiT) renal cell carcinoma (RCC) (AID 1963991). The following applies: CellTiter-Glo, 48 h, stronger effect = lower value. Summed up: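 Three TFE3-fusion RCC cell lines (UOK109, UOK124, UOK145), 500 cells/well, were exposed to the 1912-compound MIPE 4.0 library for 48 hours at 37 C. Viability was read by CellTiter-Glo luminescence, normalised to DMSO (100%) and empty wells (0%), with 11-concentration curve fits.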

Test [3] in a line: qHTS profiling for inhibitors of Plasmodium falciparum proliferation (AID 504749). Further: potency means the concentration at half of the fitted maximal effect; nearly all actives have a fitted effect of over 60% in size. The conditions noted are these: P. falciparum in erythrocytes, SYBR Green DNA, 72 h. Summed up: (§1)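 In a 72 h erythrocytic culture (37 C, humidified, 5% CO2) at 2.5% hematocrit and 0.3% starting parasitemia, compounds were tested; SYBR Green I in detergent lysis buffer stained parasite DNA overnight.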

Test [4] concerns 3D7. The description is as above. The following applies: P. falciparum in erythrocytes, SYBR Green DNA, 72 h; series mostly up to 28.7 µM. A digest of the protocol:
as §1

Test [5] relates to 7G8. Described as above. The following applies: P. falciparum in erythrocytes, SYBR Green DNA, 72 h; series mostly up to 28.7 µM. Summed up:
as §1

Test [6] has as its system AA1029. The test is described as above. The following applies: P. falciparum in erythrocytes, SYBR Green DNA, 72 h; series mostly up to 28.7 µM. Summed up: as §1
For test [7], the system named is AS120. The test is described as above. The following applies: P. falciparum in erythrocytes, SYBR Green DNA, 72 h; series mostly up to 28.7 µM. A digest of the protocol: as §1
The subject of test [8] is ATS189. The test is described as above. The conditions noted are these: P. falciparum in erythrocytes, SYBR Green DNA, 72 h; series mostly up to 28.7 µM. Summed up:
as §1

Test [9] relates to ATS95. The test is described as above. The following applies: P. falciparum in erythrocytes, SYBR Green DNA, 72 h; series mostly up to 28.7 µM. A digest of the protocol: as §1
The subject of test [10] is C2A. Described as above. The following applies: P. falciparum in erythrocytes, SYBR Green DNA, 72 h; series mostly up to 28.7 µM. Summed up: as §1
Test [11] concerns CP191. Described as above. The following applies: P. falciparum in erythrocytes, SYBR Green DNA, 72 h; series mostly up to 28.7 µM. Summed up:
as §1

The test system of test [12] is CP192. The description is as above. The conditions noted are these: P. falciparum in erythrocytes, SYBR Green DNA, 72 h; series mostly up to 28.7 µM. A digest of the protocol: as §1
In test [13] the test system is CP194. The test is described as above. The conditions noted are these: P. falciparum in erythrocytes, SYBR Green DNA, 72 h; series mostly up to 28.7 µM. A digest of the protocol: as §1
In test [14] the test system is CP201. Described as above. The following applies: P. falciparum in erythrocytes, SYBR Green DNA, 72 h; series mostly up to 28.7 µM. Summed up: as §1
The test system of test [15] is CP203. The description is as above. The conditions noted are these: P. falciparum in erythrocytes, SYBR Green DNA, 72 h; series mostly up to 28.7 µM. A digest of the protocol: as §1
Test [16] deals with CP215. The description is as above. The conditions noted are these: P. falciparum in erythrocytes, SYBR Green DNA, 72 h; series mostly up to 28.7 µM. Summed up:
as §1

The subject of test [17] is CP217. The description is as above. The conditions noted are these: P. falciparum in erythrocytes, SYBR Green DNA, 72 h; series mostly up to 28.7 µM. Summed up:
as §1

For test [18], the system named is CP237. Described as above. The conditions noted are these: P. falciparum in erythrocytes, SYBR Green DNA, 72 h; series mostly up to 28.7 µM. Summed up: as §1
The mark [19] stands for this setting: measured here: PEO1 parental Z-AUC.
[20] abbreviates: TFE3-RCC UOK109 viability, measured here: UOK109 Z-AUC.
Where [21] appears, read: TFE3-RCC viability, measured here: UOK124 Z-AUC.
[22] abbreviates: TFE3-RCC viability, measured here: UOK145 Z-AUC.

Turning to `Cn1cc(-c2cnn3c(N)c(Br)c([C@H]4CCCNC4)nc23)cn1`, the Potency in test [1] was 3.47 µM (active). Moreover, the Z-AUC in [1] was -0.529 (inactive); in test [1] (setting [19]), 0.414 and -1.48; in test [1] (measured here: PEO4 Z-AUC), 0.266 and -1.31.

On to `C[C@H]1COc2c(N3CCN(C)CC3)c(F)cc3c(=O)c(C(=O)O)cn1c23`, for which the Z-AUC in test [1] was -0.648 (inactive); in [1] (setting [19]), -0.279; in [1] (measured here: PEO4 Z-AUC) it was -0.579. The figures for the z-score in test [2] (setting [20]), in test [2] (setting [21]) and in test [2] (setting [22]) were 1.28, 0.967 and 1.39, respectively.

For the compound `O=C(O)CCCCCC(=O)NN=C1CCCC1`, the figures for the Z-AUC in [1], in test [1] (setting [19]) and in test [1] (measured here: PEO4 Z-AUC) were 1.41 (inactive), 1.02 and 1.15, respectively.

As for `Nc1ccn(C2CO[C@H](CO)O2)c(=O)n1` (stereo partly specified), the Z-AUC in [1] was 0.13 (inactive); in [1] (setting [19]), 0.905; in test [1] (measured here: PEO4 Z-AUC), 0.884. For the same compound, the z-score was found to be 1.41 in test [2] (setting [20]), 1.05 in test [2] (setting [21]) and 1.04 in test [2] (setting [22]).

With `Cn1cc(C[C@@H](N)C(=O)O)c2ccccc21`, the Z-AUC in test [1] was 0.11 (inactive); in test [1] (setting [19]), 1.01; in [1] (measured here: PEO4 Z-AUC) it was 0.769. Also, the z-score amounted to 1.28 in test [2] (setting [20]), 1.02 in [2] (setting [21]) and 1.04 in [2] (setting [22]).

In the case of `CN1CCc2c(c3ccccc3n2Cc2ccc(C(=O)NO)cc2)C1`, the values for the Z-AUC in [1], in [1] (setting [19]) and in test [1] (measured here: PEO4 Z-AUC) were -0.848 (inactive), -0.74 and -1.03, respectively.

Take `O=C(CCCCCCC(=O)Nc1cccnc1)NO`: the Z-AUC in test [1] was 0.519 (inactive); in test [1] (setting [19]) it was 0.211; in test [1] (measured here: PEO4 Z-AUC), 0.136.

Consider `O=c1c(O)c(-c2ccc(O)c(O)c2)oc2cc(O)ccc12`, for which the values for the Z-AUC in [1], in test [1] (setting [19]) and in test [1] (measured here: PEO4 Z-AUC) were 0.12 (inactive), -0.105 and 0.0271, respectively.

With `COC(=O)C1C2CC3c4[nH]c5cc(OC)ccc5c4CCN3CC2CC(OC(=O)c2cc(OC)c(OC)c(OC)c2)C1OC` (stereo unspecified), the Z-AUC is 1.42 (inactive) in test [1], 0.441 in [1] (setting [19]) and 0.416 in test [1] (measured here: PEO4 Z-AUC).

Regarding `Cn1cnc(=N)c2[nH]cnc21`, the results for the Z-AUC in [1], in test [1] (setting [19]) and in test [1] (measured here: PEO4 Z-AUC) were 1.05 (inactive), 0.768 and 0.897, respectively.

Turning to `COc1cccc2c1C(=O)c1c(O)c3c(c(O)c1C2=O)C[C@@](O)(C(=O)CO)C[C@@H]3O[C@H]1C[C@H](N)[C@H](OC2CCCCO2)[C@H](C)O1` (stereo partly specified), the Potency was 0.245 µM (active) in test [1]; 3.16 µM (active) in [3] (parasite line A); 4.47 µM (active) in test [3] (parasite line B); 2.24 µM (active) in test [4]; 0.794 µM (active) in test [5]; 3.55 µM (active) in test [6]. In addition, the Potency is 2.51 µM (active) in test [7]; 11.2 µM (active) in [8]; 3.98 µM (active) in [9]; 8.91 µM (active) in test [10]; 8.91 µM (active) in test [11]; 8.49 µM (active) in test [12]. The Potency in test [13] was 9.53 µM (active); in test [14], 9.53 µM (active); in test [15] it was 4.78 µM (active); in test [16], 6.75 µM (active); in test [17], 4.47 µM (active); in [18] it was 2.24 µM (active). In addition, the Z-AUC in test [1] is 0.402 (inactive); in [1] (setting [19]), -0.769 and -1.75; in [1] (measured here: PEO4 Z-AUC) it was 0.0749 and -1.06.
